Tau fluor cs – Counterscreen qHTS for Inhibitors of Tau Fibril Formation, Fluorescence Polarization | AID 1463, 2008 | Potency, µM (series often up to 57.7 µM), for inactives: at the top dose activity change, negative = decrease | tau K18 P301L Alexa594 fluorescence, heparin fibrillization | hit rate 0.93% among 280,000; note: nearly all actives have a fitted effect of over 55% in size
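Human tau K18 P301L (15 uM unlabeled, 0.24 uM Alexa 594-labeled) in 100 mM sodium acetate pH 7 with 20 uM heparin, 6 hr at 37 C. ThT 30 uM added, 1 hr ambient; Alexa 594 FP and total fluorescence read at 555/632 nm.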
VP16 counter – VP16 counterscreen qHTS for inhibitors of ROR gamma transcriptional activity; AID 2546, 2010; hit rate 3.5% among 310,000; Potency, µM (highest dose often 53.6 µM), for inactives: at the highest dose activity, negative = inhibition, actives largely listed as inhibitors; Drosophila S2 Gal4-VP16 UAS-luciferase, luminescence, 20 h;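 note: Gal4-VP16 expression switched on by copper sulfate through the metallothionein promoter; nearly all actives have a fitted effect of over 50% in size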
RORgamma inh – qHTS for inhibitors of ROR gamma transcriptional activity; Nuclear receptor ROR-gamma (Mus musculus), P51450; Drosophila S2 Gal4-RORgamma UAS-luciferase reporter, 20 h; Potency, µM (top dose mostly 53.6 µM), inactives show at the highest dose activity change, negative = inhibition, usual class: inhibitors; hit rate 5.4% among 310,000; AID 2551, 2010; note: nearly all actives have a fitted effect of over 60% in size
Target sequence (P51450 whole entry, looked up, the tested form may be a part): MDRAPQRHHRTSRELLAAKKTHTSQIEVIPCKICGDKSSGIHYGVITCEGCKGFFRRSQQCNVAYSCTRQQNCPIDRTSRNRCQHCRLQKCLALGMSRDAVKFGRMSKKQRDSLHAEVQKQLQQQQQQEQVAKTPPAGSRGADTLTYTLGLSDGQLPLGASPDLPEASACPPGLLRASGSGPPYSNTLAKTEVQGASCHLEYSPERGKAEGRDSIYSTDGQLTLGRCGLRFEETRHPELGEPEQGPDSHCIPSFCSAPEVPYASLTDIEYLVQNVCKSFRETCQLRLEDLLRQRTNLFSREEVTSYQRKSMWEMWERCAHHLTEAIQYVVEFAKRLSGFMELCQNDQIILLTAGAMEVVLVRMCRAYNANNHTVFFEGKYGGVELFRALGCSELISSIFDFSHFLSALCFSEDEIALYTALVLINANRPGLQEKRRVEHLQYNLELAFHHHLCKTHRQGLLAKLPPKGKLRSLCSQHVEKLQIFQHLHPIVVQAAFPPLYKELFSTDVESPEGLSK
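Stable Schneider cell line, Gal4 DNA-binding domain fused to ROR gamma, UAS-luciferase. Cmpd 1 hr RT → CuSO4 700 uM final → 20 hr RT → luciferase reagent 10 min → luminescence.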
Tau FP inhib – qHTS for Inhibitors of Tau Fibril Formation, Fluorescence Polarization; Microtubule-associated protein tau (Homo sapiens), P10636; K18 P301L tau heparin fibrillization, Alexa594 FP, 6 h; Potency, µM (top dose mostly 57.7 µM), without a hit: top-dose activity, negative = inhibition, hits mostly inhibitors; hit rate 0.39% among 280,000; AID 1468, 2008; note: nearly all actives have a fitted effect of over 55% in size
Target sequence (P10636 561-689 P618L limits assumed): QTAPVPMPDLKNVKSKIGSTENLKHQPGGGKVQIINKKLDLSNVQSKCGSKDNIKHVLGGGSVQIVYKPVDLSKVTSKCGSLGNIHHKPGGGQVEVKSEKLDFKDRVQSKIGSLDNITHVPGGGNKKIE
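Read-out: fluorescence polarization of Alexa 594-labeled tau (0.24 uM), 555 nm excitation, 632 nm emission. Mixtures held 15 uM unlabeled K18 P301L, compound and 20 uM heparin, pH 7 acetate buffer, incubated 6 hr at 37 C.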
Tau fibril ThT – qHTS for Inhibitors of Tau Fibril Formation, Thioflavin T Binding. hit rate 2.1% among 270,000. AID 1460, 2008. Microtubule-associated protein tau (Homo sapiens), P10636. Potency, µM (series often up to 57.4 µM), for inactives: top-dose activity, negative = inhibition, hits mostly inhibitors. recombinant tau K18 P301L, heparin-induced fibrillization, ThT fluorescence; note: nearly all actives have a fitted effect of over 55% in size
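ThT emission at 510 nm, taken 1 hr after adding 30 uM dye, quantifies aggregates formed when 20 uM heparin acts on human tau K18 P301L for 6 hr at 37 C.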
Active calls of the source: *; ? = inconclusive; . = no result shown; [ ] = remark or other dose. The list is not random: actives were taken first. Their share in the collection is about 7.3%. Calls come from the whole dose curve; as a rule, active = well fitted curve in the direction sought with a large enough effect; inconclusive = small, poorly fitted or top-dose-only effect, or another doubt; inactive = no such curve, though single readings can be large; an effect the other way counts as inactive or inconclusive. % is set by controls: 0 for no effect and ±100 for the full control effect; potency is the fitted concentration of half-maximal effect.

SMILES | Tau fluor cs | VP16 counter | RORgamma inh | Tau FP inhib | Tau fibril ThT
Cc1ccc(NC(=O)N2CCN3CCCCC3C2)cc1C (centres undefined) | 3.4% | . | . | 6.2% | 7.3%
c1ccc(CCNc2ncnc3sccc23)nc1 | 0.6% | 15.8µM* | ? | -1.7% | -10.9%
Cc1ccc(C(=O)N/N=C/c2cccc(OC(=O)/C=C/c3ccco3)c2)cn1 | ? | 19.7% | -26.2% | -0.8% | ?
CC(/C=C/c1ccco1)=N\NC(=O)c1cccnc1 | -25.9% | 2.1% | 12.4% | ? | 28.2µM*
O=C(O)c1ccccc1/C=N/N1CCN(C2c3ccccc3-c3ccccc32)CC1 | -4.1% | -15.7% | 10.3% | -6.7% | -9.9%
CCC(=O)c1ccc(OCc2ccccc2)c(OC)c1 | -3.4% | 23.0% | ? | 3.8% | -16.0%
Cc1[nH]c2ccccc2c1/C=N/NC(=S)NC(C)C | 15.8µM*[quencher] | 7.08µM* | 2.51µM* | 13.4% | ?
CCN(CC(=O)Nc1cccc(F)c1)CC(=O)Nc1ccccc1OC | . | 3.5% | 11.9% | . | .
CCOC(=O)N/N=C\c1cccc(OC)c1OC/C=C/c1ccccc1 | . | -8.5% | 2.6% | . | .
CC1=C(C(=O)OCc2ccccc2)C(c2ccc3ccccc3c2)NC(=O)N1CCCCCC(=O)O (centres undefined) | -5.7% | -0.6% | 7.94µM* | -2.2% | ?
COc1ccc(CN2C(=O)/C(=C/c3ccc(-c4ccc(Cl)c(C(=O)O)c4)o3)SC2=S)cc1 | -4.3% | 4.2% | 7.1% | -4.2% | ?
CCOc1ccc(S(=O)(=O)N(CC(=O)NCCSCc2ccccc2)c2ccccc2)cc1 | -2.2% | . | . | ? | -1.1%
CCCC(=O)NC(c1ccc(C)cc1)c1ccc2cccnc2c1O (centres undefined) | . | 2.24µM* | 1.58µM* | . | .
COc1ccc(OC)c(C2CC(=O)N3CN(c4ccccc4)CSC3=C2C#N)c1 (centres undefined) | ? | 12.6% | 11.2µM* | 15.8µM* | 28.2µM*
O=C(CSc1nnc(-c2ccccn2)o1)Nc1ccccc1 | 7.1% | 2.8% | 33.3% | 1.3% | 0.9%
COc1ccc(Cn2c(=O)[nH]c3cc(C(=O)N4CCN(c5cccc(OC)c5)CC4)ccc3c2=O)cc1 | ? | . | . | -6.5% | -10.9%
C#CCOCCOCCOCCNc1nc(N2CCN(C(=O)[C@H](Cc3cc4ccccc4[nH]3)n3cc([C@@H](N)CC(C)C)nn3)CC2)nc(N2CCN(C(=O)[C@H](Cc3cc4ccccc4[nH]3)n3cc([C@@H](N)CC(C)C)nn3)CC2)n1 | -14.1% | 15.8µM* | ? | ? | ?
Cc1cc(C=C2C(=O)c3ccccc3C2=O)c(C)n1-c1ccccc1 | -26.6% | 15.8µM* | 0.0631µM* | 5.6% | ?
CC1CC(C)CN(CCCn2c(=S)[nH]c3ccccc3c2=O)C1 (centres undefined) | -8.0% | ? | ? | 1.7% | -4.8%
O=C(Nc1ccc2c(c1)nc1n2CCSC1)c1ccco1 | 2.2% | 3.16µM* | 2.24µM* | -1.1% | -0.7%
CC(=O)N1CCc2cc(CNC(=O)Nc3cc(Cl)ccc3C)ccc21 | -12.4% | . | . | ? | -4.0%
COc1ccc(C(=O)O/N=C(/c2ccccc2)c2ccncc2)cc1 | -12.9% | -25.2% | 22.3% | ? | -15.2%
CN1C(=O)/C(=C/c2ccc(O)c([N+](=O)[O-])c2)N(C)C1=S | -19.3% | 1.2% | -11.3% | 1.2% | 4.47µM*
O=C(Nc1nnc(C2=COCCO2)o1)c1ccc(Cc2ccccc2)cc1 | -3.6% | 3.16µM* | 0.631µM* | 7.5% | -10.6%
CC(C)CN1CCc2nc(Nc3ccc(F)cc3F)ncc2C1 | -1.9% | . | . | 5.7% | -7.5%
SMILES | Tau fluor cs | VP16 counter | RORgamma inh | Tau FP inhib | Tau fibril ThT
Cc1cccc(/C=N/NC(=O)c2ccc(Br)cc2)c1 | -9.7% | -20.1% | 17.8µM* | -0.6% | -17.3%
Brc1ccc(-c2csc3[n+]2CCCCC3)cc1 | -2.9% | -0.4% | -7.3% | -8.5% | -11.4%
COc1ccc(NC(=O)CSC2=Nc3ccccc3C3=NC(CCC(=O)NCCc4ccccc4)C(=O)N23)c(OC)c1 (centres undefined) | -6.7% | . | . | -0.6% | -4.5%
Cc1c(Br)c(-c2n[nH]c(=S)n2Cc2ccco2)nn1C | 2.9% | -2.8% | 22.4µM* | 5.5% | 1.0%
COc1ccc2cc(C(=O)N/N=C/c3sc4ccccc4c3O)ccc2c1 | 7.94µM*[quencher] | ? | 3.55µM* | -5.6% | 1.26µM*
O=C(CNc1ccc2ccccc2c1)N/N=C/c1ccc(OC(=O)/C=C/c2ccco2)cc1 | 7.08µM*[quencher] | -5.2% | 17.3% | -13.3% | 5.01µM*
Cc1ccc(C[C@@H](NS(=O)(=O)c2ccc(C(=O)O)cc2)C(=O)O)cc1 | . | -0.9% | -12.4% | . | .
O=C(NC(=S)NCc1ccccc1)c1ccccc1 | -22.7% | ? | 3.16µM* | -8.7% | -6.3%
Cc1ccccc1C(=O)N[C@H](C(=O)Nc1ccc(Cl)c(Cl)c1)C(C)C | -1.4% | -19.6% | -14.4% | 7.5% | -1.9%
Cc1ccc(CC(=O)Nc2nc3c(s2)CCCC3)cc1 | -18.4% | 10.3% | -20.3% | 7.8% | -9.8%
S=c1[nH]nc(C2CCCCC2)n1/N=C/c1ccc(Br)cc1 | . | ? | 1.41µM* | . | .
COc1cc(/C=C2\C(=O)ON=C2c2ccccc2)cc(Cl)c1O | -10.0% | 12.6µM* | ? | -5.7% | ?
COc1cc(C(=O)NCC(=O)N/N=C/c2ccc(-c3cccc([N+](=O)[O-])c3)o2)cc(OC)c1OC | . | 1.3% | ? | . | .
O=C(Nc1ccccc1N1CCCC1)c1ccc([N+](=O)[O-])o1 | . | ? | 2µM* | . | .
Cc1nn(C(C)C(=O)c2cccc(Cl)c2)c(C)c1[N+](=O)[O-] (centres undefined) | -12.3% | -8.3% | 1.9% | -0.9% | -2.1%
O=C(Nc1cccc(C(=O)O)c1)/C(=C\c1ccc(F)cc1)NC(=O)c1ccco1 | . | 1.4% | -19.8% | . | .
Cc1nnc(NC(=O)CSc2ccccc2N)s1 | . | -5.6% | -10.0% | . | .
O=C(N/N=C/c1ccc(Br)o1)c1ccc2c(c1)OCCO2 | -8.8% | ? | 11.2µM* | 7.8% | ?
CCOc1nc(NC2CCCCC2)nc(NC(C)(C)C)n1 | -20.0% | 15.8µM* | ? | -1.8% | -21.1%
CCCOc1ccc(NC(=O)C2CC(=O)N/C(=N/N=C(C)/C=C/c3ccc(N(C)C)cc3)S2)cc1 (centres undefined) | ? | 3.16µM* | 2.82µM* | 17.8% | ?
CC(=O)C(Cc1ccccc1)NC(=O)CN(C)Cc1ccccc1Cl (centres undefined) | . | -1.9% | 1.3% | . | .
CCOc1ccccc1/C=N/Nc1ccc(Cl)nn1 | . | -16.7% | -23.7% | . | .
COc1ccc(CC(=O)Nc2cccc(S(=O)(=O)N3CCCCCC3)c2)cc1OC | ? | 11.2µM* | -25.0% | 2.9% | -3.2%
Cc1ccc(C(=O)c2c(N)c(C(=O)Nc3cccc(C(F)(F)F)c3)c3ccccn23)cc1 | 7.2% | . | . | -7.1% | 11.0%

High-throughput results as filed in PubChem.
